# The campaign covered roughly 370,000 compounds. About 4,100 (1.1%) were called active. The sample holds actives, similar compounds and a random draw of the others, so the mix is not that of the screen.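 The calls were made as follows: active = inhibition above the mean over all tested compounds plus 3 SD (cut at about 3.6% in these data); inactive = the rest.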
# Assay: DAX1 (NR0B1) inhibitors on StAR promoter, primary screen, cell-based, luminescence, SF-1 (NR5A1), full-length DAX-1 (AID 652010);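 also: 0% = DAX-1 cells with DMSO and 100% = cells lacking DAX-1 with DMSO; higher inhibition means more luminescence from relief of DAX-1 repression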
# Conditions: HEK293T StAR-luciferase reporter, SF-1/DAX-1 repression relief; at 6.8 µM; hits give high values
row,SMILES,inhibition
1,CN(CCNC(=O)c1cc2c(-c3ccccc3F)nn(C)c2s1)C1CCCCC1,0.74% (inactive)
2,c1csc(-c2nnc(SCc3nc4ccccc4[nH]3)o2)c1,-0.62% (inactive)
3,CCCCC[C@H](C)N1C[C@@H](COCc2ccccc2)Oc2cc(N3CC[C@@H](N(C)C)C3)ccc2S1(=O)=O,0.28% (inactive)
4,CCOc1ccc(S(=O)(=O)Nc2cccc(C(=O)NCC3(N4CCCCC4)CCCCC3)c2)cc1,6.71% (active)
5,CN(C)CCN(C(=O)CN1C(=O)c2ccccc2C1=O)c1nc2cc3c(cc2s1)OCCO3,4.33% (active)
6,Cc1ccc(S(=O)(=O)N(NC2=NS(=O)(=O)c3ccccc32)C(=O)c2ccccc2)cc1,0.29% (inactive)
7,COC(=O)c1c(-c2ccc(OC)cc2)c2c(c3c4cc(OC)ccc4n(S(=O)(=O)c4ccc(F)cc4)c13)C(=O)N(C)C2,-2.04% (inactive)
8,CC(=NCC1CCCO1)c1c(O)[nH]c(=O)[nH]c1=O (stereo not given),1.34% (inactive)
9,C/C(=N/NC(=O)c1ccn(C)n1)c1ccncc1,-0.02% (inactive)
10,COc1ccc(Nc2cc(=O)n(-c3ccccc3)c3c2c(=O)n(C)c(=O)n3C)cc1,0.33% (inactive)
11,COCCNC(=S)N(C)[C@H]1C[C@H]2c3[nH]c4ccccc4c3CCN2C[C@H]1[C@H](C)O,1.22% (inactive)
12,COC(=O)Nc1nc2ccc(Sc3ccccc3)cc2[nH]1,0.19% (inactive)
13,COC(=O)C1=C(C(=O)OC)C2C=C(C(C)C)C1C(=O)C2(C)O (stereo not given),2.32% (inactive)
14,CCOC(=O)[C@@]12CCC3=C1N(CCC3)C(=O)[C@H](CC(=O)N1CCN(C(=O)c3ccco3)CC1)C2,0.29% (inactive)
15,CSc1ccc(C=Nn2c(-c3ccc(F)cc3)n[nH]c2=S)cc1,-1.55% (inactive)
16,Cc1ccccc1OCC(=O)Nc1ccc(N2CCN(C(=O)C(C)C)CC2)c(Cl)c1,-2.45% (inactive)
17,S=C1NC(c2ccccc2)=NCN1c1ccc(Br)cc1,0% (inactive)
18,Fc1ccccc1-c1cc2cc3c(cc2cn1)OCO3,1.9% (inactive)
19,Cc1cc(C)nc(Nc2n[nH]c(-c3ccccc3N)n2)n1,4.12% (active)
20,O=C(N/N=C/c1sc(N2CCCCC2)nc1-c1cccs1)c1cccnc1,-1.84% (inactive)
21,CCOc1ccc(-c2nnc(-c3ccco3)o2)cc1,6.66% (active)
22,O=C(NCC1(N2CCCCC2)CCCCC1)c1cccc(S(=O)(=O)Nc2ccccc2Cl)c1,3.28% (inactive)
23,COc1ccc(C(=O)NCC[N+](C)(C)C)cc1,4.67% (active)

row,SMILES,inhibition
1,CCOC(=O)c1cccnc1NC(=O)c1ccncc1,0.42% (inactive)
2,O=S(=O)(Oc1ccccc1C(=S)N1CCOCC1)c1ccc(Cl)cc1,3.63% (active)
3,CCCCOc1ccc(-c2nnc(-c3ccco3)o2)cc1,4.13% (active)
4,COC(=O)[C@]12C[C@H](CC(=O)NCc3cccc4ccccc34)C(=O)N(CCc3ccc(OC)c(OC)c3)C1=C[C@H](C1CCCC1)O[C@@H]2C,-1.59% (inactive)
5,CCCOc1ccc(Oc2c(Cl)cnn(Cc3cccc4ccccc34)c2=O)cc1,0.1% (inactive)
6,CC(=O)c1ccc(S(=O)(=O)NCC2CCN(C(=O)C(=O)c3cccs3)CC2)cc1,-0.63% (inactive)
7,COC(=O)C1CN(Cc2cn(Cc3ccc(F)cc3)nn2)CCS(=O)(=O)N1Cc1ccc(Cl)cc1 (stereo not given),-0.95% (inactive)
8,Cn1c(=O)c([N+](=O)[O-])c(Oc2ccccc2)c2ccccc21,-1.48% (inactive)
9,COc1ccc(S(=O)(=O)NCC(=O)NC2CC2)cc1OC,-0.86% (inactive)
10,Cc1ccc(C2=CCN(C)C(=O)N2c2ccc(Cl)cc2)cc1,-0.53% (inactive)
11,COc1ccc(-c2csc3nc(-c4ccccc4F)oc(=O)c23)cc1OC,-0.99% (inactive)
12,CN1CCCc2nc(-c3ccccc3)ccc21,1.43% (inactive)
13,O=C(Nc1ccc2nc3n(c(=O)c2c1)CCCC3)c1ccc(Cl)nc1,-1.19% (inactive)
14,O=C(Nc1cccc(F)c1)[C@@H]1CCCN1,-0.32% (inactive)
15,COc1ccc(C(=O)CSc2nnc(NC(=O)C3CC(=O)N(c4cccc(OC)c4)C3)s2)cc1 (stereo not given),-0.22% (inactive)
16,CC(C)c1cc(C(=O)N/N=C/c2ccoc2)c(O)c(C(C)C)c1,-0.83% (inactive)
17,CCOC(=O)c1cn[nH]c1NC(=S)Nc1ccccc1,4.39% (active)
18,N#Cc1ccccc1OC[C@@H](O)CN1CCC(C(O)(c2ccccc2)c2ccccc2)CC1,-0.84% (inactive)
19,C/C(=N\Nc1nc2ccccc2[nH]1)c1cccs1,3.55% (inactive)
20,CCCCOCCCNC(=O)C[C@H]1C[C@@]2(C(=O)OC)C(=C[C@H](COCc3ccccc3)O[C@@H]2C)N(Cc2cccc3ccccc23)C1=O,-0.91% (inactive)
21,CC1(C(=O)Nc2cccc3c2CCCC3)CCN1C(=O)C1(c2ccccc2)CC1 (stereo not given),-0.73% (inactive)
22,CCCCn1nc(C(=O)N2CCc3ccccc32)c2ccccc2c1=O,-1% (inactive)
23,Clc1ccc(-n2c(SC/C=C/c3ccccc3)nnc2-c2ccco2)cc1,-1.85% (inactive)

row,SMILES,inhibition
1,C=CCn1c(SCC(=O)NCCCO)nc2sc3c(c2c1=O)CCC3,0.03% (inactive)
2,CCOC(=O)c1oc2c(CN3CCN(CCO)CC3)c(O)c(CC)cc2c(=O)c1-c1nc2ccccc2s1,0% (inactive)
3,NS(=O)(=O)c1ccc2nc(NC(=O)C3=COCCO3)sc2c1,9.6% (active)
4,CN(C)c1ccc(NC(=O)CSc2n[nH]c(-c3ccco3)n2)cc1,-1.06% (inactive)
5,CCCc1cc(=O)[nH]c2nnc(SCC(=O)Nc3nnc(SCC)s3)n12,2.35% (inactive)
6,COc1ccc(NC(=O)c2ccc(OC)cc2)cc1,4.59% (active)
7,O=C(Nc1ncccc1O)c1ccc(C(=O)c2ccccc2)cc1,69.9% (active)
8,Cc1nn(Cc2ccc(Cl)c(Cl)c2)c(C)c1NC(=O)c1cc(C2CC2)on1,-1.2% (inactive)
9,Cc1cc(NS(=O)(=O)c2ccc(NC(=O)CSc3nnc(SCc4ccc(F)cc4)s3)cc2)nc(C)n1,-0.01% (inactive)
10,O=C(c1ccco1)N1CCN(C(=O)c2cc(-c3ccccc3F)no2)CC1,0.38% (inactive)
11,COc1ccnc(C(=O)N2CCC(Oc3cccnc3)CC2)c1,-0.42% (inactive)
12,CCC(=O)OCCCN1C(=O)CCC12CCC(c1ccccc1)CC2 (stereo not given),0.13% (inactive)
13,CC(=O)c1cc(C#N)c(SCC(=O)Nc2nccs2)nc1C,0.62% (inactive)
14,O=C(COC(=O)c1cc(=O)[nH]c2ccccc12)NCc1cccc(Cl)c1,-1.15% (inactive)
15,Cc1ccc(OCCCC(=O)Nc2ccc3c(c2)OCCO3)cc1,-0.75% (inactive)
16,CCC(=O)Nc1ccc(-c2ccc(N3CCCCC3)nn2)cc1,4.53% (active)
17,CCOC(=O)[C@]12CCCC=C1N(CCCOC)C(=O)[C@@H]2CC(=O)N1CCOCC1,-0.49% (inactive)
18,Cc1ccccc1NC(=O)COC(=O)c1ccc(Sc2ncn[nH]2)c([N+](=O)[O-])c1,2.48% (inactive)
19,Cc1c(C=O)c2ccccc2n1CCOc1ccccc1,-1.1% (inactive)
20,COc1ccc(CNC(=O)c2ccc3oc(C(C)C)nc3c2)cc1,3.41% (inactive)
21,Nc1nc2c(ncn2[C@@H]2O[C@H](C(=O)N[C@H](Cc3ccccc3)C(=O)NCC3CCCCC3)[C@@H](O)[C@H]2O)c(=O)[nH]1,1.02% (inactive)
22,CN[C@H]1C[C@H]2c3cc(N4CCOCC4)ccc3CCN2C[C@H]1[C@H](C)O,-0.26% (inactive)
23,CCOc1ccc(-n2c(SCC(=O)Nc3cc(C)c(NC(=O)c4ccccc4)cc3OC)nnc2-c2cccc(Cl)c2)cc1,-2.96% (inactive)

row,SMILES,inhibition
1,CCN(CCCNC(=O)c1ccc2c(c1)NC(=O)CN2C)c1cccc(C)c1,-0.89% (inactive)
2,CCOc1cc(C(=O)Nc2ccc(S(=O)(=O)Nc3cnc4ccccc4n3)cc2)cc(OCC)c1OCC,-0.22% (inactive)
3,COc1cccc(C(NC(C)=O)c2nc(-c3cnc4ccccc4c3)cs2)c1 (stereo not given),-0.06% (inactive)
4,Nc1nc2c(ncn2[C@@H]2O[C@H](CNCc3ccc(OCCCN4CCOCC4)cc3)[C@@H](O)[C@H]2O)c(=O)[nH]1,1.17% (inactive)
5,CCOc1ccc(N2CC(C(=O)NCc3ccccn3)CC2=O)cc1 (stereo not given),-0.17% (inactive)
6,Brc1ccc2nc(N3CCCC3)sc2c1,7.95% (active)
7,CSc1nc2nc3c(c(=O)n2[nH]1)CCC3,-0.21% (inactive)
8,COc1ccc(CN2CCCC(C(=O)c3ccc(Cl)cc3)C2)cc1Cn1cncn1 (stereo not given),0.63% (inactive)
9,COc1ccccc1-c1nnc(NC(=O)c2ccc3ncsc3c2)o1,0.87% (inactive)
10,COc1ccc(OCc2cc(C(=O)NCC3(C)COC3)no2)c(Cl)c1,-0.13% (inactive)
11,CC(=O)Nc1cccc(C(=O)OCC(=O)c2ccc3c(c2)OCO3)c1,13.7% (active)
12,COCCCNC(=O)COc1cc(C)c(Cl)c(C)c1,-0.64% (inactive)
13,CCc1ccccc1NC(=O)CSc1nnc(-c2cccs2)o1,-1.18% (inactive)
14,COc1ccc(-n2c(SCC(=O)Nc3ccccc3-c3ccccc3)nnc2-c2cccnc2)cc1,-1.84% (inactive)
15,Nc1[nH]c(/C=C2/CCCCC2n2[nH]c(=O)n(-c3ccccc3)c2=O)c(Cc2ccccc2)[n+]1Cc1ccccc1 (stereo not given),-0.55% (inactive)
16,CN(C(=O)c1cc2c(=O)n3ccccc3nc2s1)C1CCCCC1,8.94% (active)
17,Cc1ccc(S(=O)(=O)NCC(=O)Nc2ccc3c(c2)OCCO3)cc1,-0.38% (inactive)
18,Cc1cccc(OC(C)C(=O)N2CCc3ccccc3C2)c1 (stereo not given),-0.08% (inactive)
19,COC(=O)c1ccc(CNC(=O)c2ccc3oc(C(C)C)nc3c2)cc1,4.25% (active)
20,COCCNC(=S)c1ccc(OC)cc1,0.05% (inactive)
21,O=C(N/N=C/c1ccsc1)c1cc(O)cc(O)c1,-0.09% (inactive)
